A selection: hits, their analogues and other compounds. The true share with any hit is near 11%.
ALDH1A1 inh: blocks purified human ALDH1A1 activity. Purified ALDH1A1, NADH fluorescence, propionaldehyde substrate. AID 1030. P00352. Potency, µM (highest dose often 75.3 µM), actives largely listed as inhibitors. actives 7.3% (n = 220,000)
Target sequence (P00352 whole entry, looked up): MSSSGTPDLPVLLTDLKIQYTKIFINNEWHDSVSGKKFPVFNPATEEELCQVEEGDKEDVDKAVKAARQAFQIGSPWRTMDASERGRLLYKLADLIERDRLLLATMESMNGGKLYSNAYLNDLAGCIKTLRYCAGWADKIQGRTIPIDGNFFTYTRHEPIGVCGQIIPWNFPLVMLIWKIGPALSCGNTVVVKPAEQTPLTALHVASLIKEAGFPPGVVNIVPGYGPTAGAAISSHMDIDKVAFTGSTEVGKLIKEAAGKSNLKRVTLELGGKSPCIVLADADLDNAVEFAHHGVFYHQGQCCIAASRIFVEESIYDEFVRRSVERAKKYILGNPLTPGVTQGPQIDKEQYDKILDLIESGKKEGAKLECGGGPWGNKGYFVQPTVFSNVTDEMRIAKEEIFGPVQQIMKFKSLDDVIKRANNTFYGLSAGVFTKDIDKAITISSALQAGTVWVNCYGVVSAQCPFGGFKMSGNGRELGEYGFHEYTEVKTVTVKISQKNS
PNC assembly inh: blocks assembly of the perinucleolar compartment | AID 2417 | PC3M PTB-GFP, PNC prevalence imaging, 16 h; hits give low values | activity change (PNC), negative = inhibition, % at 10 µM | actives 3.1% (n = 140,000);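 active means readout at or below -70, meaning at least 70% loss of cells showing the perinucleolar compartment, a nuclear body marking cancer cells; inconclusive means readout between -30 and a set limit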
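PC3M cells stably expressing PTB-GFP, 750–1000 cells/well, treated 16 h at 37 °C with compound (23 nl of library stock), in duplicate. After paraformaldehyde fixation and Hoechst stain, imaged at 20x; PNC prevalence scored by image analysis.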
HPGD inh: blocks human HPGD enzyme activity; P15428; purified HPGD, NADH fluorescence kinetic, PGE2 substrate; Potency, µM, hits mostly inhibitors; actives 4.3% (n = 150,000); AID 894
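NADH formation kinetics: reaction with 30 uM PGE2 and 1 mM NAD+ (final), 20 nM enzyme, Tris-HCl pH 8 with Tween 20, after 15 min compound preincubation at room temperature. Fluorescence change, last versus first of five reads.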
Each line names hits and unclear results; the compound was inactive in the other large screens. Unless noted, the call rests on the fitted dose curve; in most records, active means well fitted inhibition curve with a large enough effect (not every such curve was filed as active); inconclusive means small, poorly fitted or top-dose-only effect, or another doubt; inactive means no such curve, though single readings can be large or run the other way.

CCOc1ccc(NC(=S)/C(=C(\[O-])c2ccc(C)c([N+](=O)[O-])c2)[n+]2ccccc2)cc1	ALDH1A1 inh 11µM, PNC assembly inh inconclusive, HPGD inh inconclusive
CN(C(=S)Nc1ccc(SC(F)F)cc1)c1ccc(O)cc1	ALDH1A1 inh 6.3µM
O=C(COC(=O)c1cc(=O)c2ccccc2o1)NC1CCCC1	none (no result: PNC assembly inh, HPGD inh)
O=C(CSc1nc2[nH]ncc2c(=O)[nH]1)N1CCCCC1	ALDH1A1 inh 20µM, PNC assembly inh inconclusive
CC1Cc2ccccc2N1C(=S)NC(=O)c1ccc(Cl)cc1Cl (centres undefined)	none (no result: HPGD inh)
Cc1ccc(NC(=O)COC(=O)Cc2csc(-c3ccc(Cl)cc3)n2)cc1C	none
COc1ccc(NC(=O)C2CC(=O)n3cnnc3S2)cc1 (centres undefined)	ALDH1A1 inh 0.71µM, PNC assembly inh inconclusive, HPGD inh 18µM
COCC(=O)N1CCC2(CCCN(c3ncccn3)C2)CC1	none (no result: PNC assembly inh)
C=CC[C@@H]1C=C[C@H](O/N=C(\C)CCN2CCc3nc(CC)c(CC)cc3C2)[C@H](CO)O1	none (no result: PNC assembly inh, HPGD inh)
COCCN(CCOC)C(=O)c1ccc(Cc2nc3ccccc3[nH]2)cc1	none (no result: PNC assembly inh)
O=C(O)COc1c(Cl)cc(/C=C2\NC(=O)NC2=O)cc1Br	ALDH1A1 inh 17.8µM (no result: PNC assembly inh, HPGD inh)
Cc1cccc(OCC(=O)Nc2sc3c(c2C#N)CCC3)c1	PNC assembly inh inconclusive
C[C@H]1C[C@@H]2[C@@H]([C@@H](O)C[C@@]3(C)[C@H]2CC[C@]3(O)C(=O)CO)[C@@]2(C)C=CC(=O)C=C12	ALDH1A1 inh inconclusive (no result: PNC assembly inh)
O=C(NC(=S)NCC1CCCO1)c1ccccc1 (centres undefined)	none
O=C(NC(=S)Nc1ccc(CN2CCOCC2)cc1)c1cccc([N+](=O)[O-])c1	ALDH1A1 inh 13µM, PNC assembly inh -100
O=C(C[N+]1(CC#Cc2ccccc2)CCOCC1)c1ccc(Cl)cc1	ALDH1A1 inh 22.4µM (no result: PNC assembly inh, HPGD inh)
CN(C)CCCN(C(=O)c1ccc2c(c1)CCCC2)c1nc2ccc(Cl)cc2s1	ALDH1A1 inh 14.1µM
CCN(CC)C(=O)c1n[nH]c(=O)c2ccccc12	none
Cc1ccc(S(=O)(=O)N(C)c2ccccc2C(=O)NC2CCCC2)cc1	none
NC(=O)C1CCN(C2CC(=O)N(c3ccc(F)c(Cl)c3)C2=O)CC1 (centres undefined)	ALDH1A1 inh 25µM
CC1CCN(S(=O)(=O)c2cn(CC(=O)N3CC(C)CC(C)C3)c(=O)c3ccccc23)CC1 (centres undefined)	ALDH1A1 inh inconclusive
CCOc1ccc(NC(=O)CN2CCN(CC(=O)Nc3ccc4c(c3)OCCO4)CC2)cc1	ALDH1A1 inh 8.9µM, PNC assembly inh inconclusive
N#CCC(=O)Nn1c(=S)[nH]c2ccccc2c1=O	none (no result: PNC assembly inh, HPGD inh)
COc1cccc(NC(=S)/C(=C(\[O-])c2ccc([N+](=O)[O-])cc2)[n+]2ccccc2)c1	ALDH1A1 inh 13µM (no result: PNC assembly inh, HPGD inh)
Cc1ccc(S(=O)(=O)NCCC(=O)Nc2nnc(C3CC3)s2)cc1C	ALDH1A1 inh 18µM, PNC assembly inh inconclusive
CN(C)c1ccc(C(=O)NCC2CCCO2)cc1 (centres undefined)	PNC assembly inh inconclusive, HPGD inh 14.1µM
Cc1cccc(Nc2nnc(SCC(=O)Nc3ncc(C(F)(F)F)cc3Cl)s2)c1C	none
COc1ccc(OCC2CC3C(CCC(C)C3c3ccc(Br)cc3)C(=O)O2)cc1 (centres undefined)	none (no result: PNC assembly inh, HPGD inh)
O=S(=O)(Nc1ccc2ccccc2n1)c1ccc2c(c1)CCO2	none (no result: PNC assembly inh, HPGD inh)
COc1ccc(NC(=O)C(=O)NCc2ccncc2)c(OC)c1	none
Cc1ccc(S(=O)(=O)N2CCN(C(=O)CSc3nc4ccccc4c(=O)[nH]3)CC2)cc1	ALDH1A1 inh 3.2µM, PNC assembly inh inconclusive
Cc1cccc(NS(=O)(=O)c2ccc(Br)s2)n1	ALDH1A1 inh inconclusive, PNC assembly inh inconclusive
CC1CCC(C(C)C)C(OCC(O)CN2CCCC(C)C2)C1 (centres undefined)	none (no result: PNC assembly inh, HPGD inh)
S=C(NCCc1ccccc1)N1CCN(C(c2ccccc2)c2ccccc2)CC1	ALDH1A1 inh inconclusive
O=C(N/N=C/c1ccncc1)c1ccc(NC(=O)c2cccc(Cl)c2)cc1	none (no result: PNC assembly inh, HPGD inh)
COc1cccc(NC(=O)C2CC(=O)N=C(N)S2)c1 (centres undefined)	none
O=C(NN=C1CCC(c2ccccc2)CC1)c1ccccc1-n1cccc1 (centres undefined)	ALDH1A1 inh inconclusive
Cc1nn(-c2ccccc2)c(N)c1-c1ccccc1	none (no result: PNC assembly inh, HPGD inh)
O=C(O/N=C\c1ccc(N2CCCCC2)c([N+](=O)[O-])c1)c1ccc(Cl)cc1Cl	ALDH1A1 inh inconclusive
CCOC(=O)c1c(C)n2c3c(cc(C)cc13)CCC2	none (no result: PNC assembly inh, HPGD inh)
CCOC(=O)CCCCC1=CC2=CC(=O)C(C)(O)C(=O)C2=CO1 (centres undefined)	none (no result: PNC assembly inh, HPGD inh)
CCCN(CCC)S(=O)(=O)c1cccc(C(=O)Nc2ccc3c(c2)OCO3)c1	ALDH1A1 inh 3.2µM
